Source: PubChem BioAssay (Tox21)
Records with an inconclusive call do not appear. Activity calls are given as the source filed them. Unless noted, calls come from the whole dose curve; as a rule, active = well fitted curve in the direction sought with a large enough effect in the repeat runs; inconclusive = weak or mixed curves; inactive = no such curve, though single readings can be large; an effect the other way counts as inactive or inconclusive.

Key:
[1] = qHTS assay to identify small molecule agonists of the hypoxia (HIF-1) signaling pathway - cell viability counter screen (AID 1224844; calls by dose curve; note: nearly all actives have a fitted effect of over 50% in size)
Method in brief: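 Viability counter screen: HRE-bla ME-180 cells plated 5 hrs before compound addition, treated 17 hrs at 37C and 5% CO2, then CellTiter-Glo added after the FRET reporter read; luminescence after 30 min.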

[2] = qHTS assay to identify small molecule agonists of H2AX (AID 1224845; active = well fitted activation curve with a large enough effect in the signal ratio in the repeat runs, not every such curve was filed as active; the % refers to the signal ratio)
Method in brief: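 Wild-type CHO-K1 cells plated overnight, then exposed 3 hr at 37C to compounds at 15 concentrations (0.76% DMSO). Lysed, then HTRF anti-pH2AX(S139)-cryptate/anti-H2AX-d2 detection after 24 hr at room temperature; emissions 665 and 620 nm.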

[3] = qHTS assay to identify small molecule agonists of the hypoxia (HIF-1) signaling pathway (AID 1224846; active = well fitted activation curve with a large enough effect in the signal ratio in the repeat runs, not every such curve was filed as active; the % refers to the signal ratio)
Method in brief: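 Agonist mode reporter screen. ME-180 cells stably expressing bla under HRE control received test compounds in DMSO for 17 hrs (37C, 5% CO2), and beta-lactamase activity was then detected with the CCF4-AM FRET substrate.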

[4] = qHTS assay to identify small molecule agonists of H2AX - cell viability counter screen (AID 1224847; calls by dose curve; note: top concentration of the series differs between compounds; nearly all actives have a fitted effect of over 30% in size)
Method in brief: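 Viability of CHO-K1 (wild type) cells after 3 hr compound exposure was measured by CellTiter-Glo luminescence.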

[5] = qHTS assay to identify small molecule antagonists of the estrogen related receptor (ERR) signaling pathway from Tox21 library (AID 1224848); note: nearly all actives have a fitted effect of over 50% in size
Method in brief: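 Tox21 10K compounds in DMSO tested for ERR pathway antagonism in NTP's ERR cell line; 18 h, 37 C exposure; ONE-Glo luminescence.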

[6] = qHTS assay to identify small molecule agonists of the estrogen related receptor (ERR) signaling pathway from Tox21 library (AID 1224849; calls by dose curve; note: nearly all actives have a fitted effect of over 15% in size); details: ERR reporter cell line, ONE-Glo luciferase, 18 h; at 92.4 µM (top of the series) unless noted
Method in brief: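 Quantitative HTS in agonist format: NTP ERR cell line, compounds transferred in DMSO after 6 h plating, 18 h incubation at 37 C, ONE-Glo luminescence endpoint.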

[7] = qHTS RealTime-Glo MT Cell Viability Assay in HepG2 cells - 24 hour (AID 1224867); note: nearly all actives have a fitted effect of over 50% in size
Method in brief: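 qHTS, HepG2, 600 cells/well, RealTime-Glo (NanoLuc + prosubstrate) added with cells; 5 h preincubation; DMSO compound addition; 37 C; luminescence at 0/8/16/24/32/40 h.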

[8] = qHTS RealTime-Glo MT Cell Viability Assay in HEK293 cells - 32 hour (AID 1224868); note: top concentration of the series differs between compounds; nearly all actives have a fitted effect of over 50% in size
Method in brief: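 Assay medium contained NanoLuc luciferase plus cell-permeant prosubstrate, added with HEK293 cells at 600 cells/well. After 5 h at 37 C/5% CO2 compounds were added; plates stayed at 37 C for 40 h with serial luminescence reads.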

[9] = A CellTox Green Cytotoxicity Assay to monitor cytotoxicity in HEK293 cells - 0 hour (AID 1224869); note: nearly all actives have a fitted effect of over 50% in size
Method in brief: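 Dead-cell fluorescence measured kinetically: asymmetric cyanine dye, HEK293, 600 cells/well, 5 h settle, 23 nL cpd/DMSO, 37 C, reads 0–40 h every 8 h.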

[10] = qHTS RealTime-Glo MT Cell Viability Assay in HepG2 cells - 40 hour (AID 1224870); note: nearly all actives have a fitted effect of over 50% in size
Method in brief: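 HepG2 cells mixed with RealTime-Glo MT reagents (NanoLuc plus cell-permeant prosubstrate) were seeded at 600 cells/well, incubated 5 h at 37 C/5% CO2, then pinned with compounds in DMSO; nonlytic luminescence tracked viability during 40 h treatment.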
% is set by controls: 0 for no effect and ±100 for the full control effect.

ClCCOCOCCCl
inactive: Potency [1] | Potency [2] | outcome [3] | Potency [4] | Potency [5] | activity change, positive = activation [6] -2.74% | Potency [7] | Potency [8] | Potency [9] | Potency [10]

O=C(O)C(Br)CBr (stereo not given)
inactive: Potency [1] | Potency [2] | outcome [3] | Potency [4] | Potency [7] | Potency [8] | Potency [9] | Potency [10]

CCC(C)n1c(=O)[nH]c(C)c(Br)c1=O (stereo not given)
inactive: Potency [1] | Potency [2] | outcome [3] | Potency [4] | Potency [5] | Potency [7] | Potency [8] | Potency [9] | Potency [10]

O=C(N[C@H]1CN2CCC1CC2)c1cc2ccoc2cn1
inactive: Potency [1] | Potency [2] | outcome [3] | Potency [4] | Potency [7] | Potency [8] | Potency [9] | Potency [10]

N#CCBr
inactive: Potency [1] | Potency [2] | outcome [3] | Potency [4] | Potency [5] | Potency [7] | Potency [8] | Potency [9] | Potency [10]

CNC(=O)Oc1ccccc1C1OCCO1
inactive: Potency [1] | Potency [2] | outcome [3] | Potency [4] | Potency [5] | Potency [7] | Potency [8] | Potency [9] | Potency [10]

COP(=S)(OC)Oc1c(Cl)cc(C)cc1Cl
inactive: Potency [1] | Potency [2] | outcome [3] | Potency [4] | Potency [5] | activity change, positive = activation [6] 0.872% | Potency [7] | Potency [8] | Potency [10]

CN1CCC(O)(c2ccc(F)cc2)C(C(=O)c2ccc(F)cc2)C1 (stereo not given)
inactive: Potency [1] | Potency [2] | outcome [3] | Potency [4] | Potency [5] | Potency [7] | Potency [8] | Potency [9]

ClCC(Cl)(Cl)Cl
inactive: Potency [1] | Potency [2] | outcome [3] | Potency [4] | Potency [7] | Potency [8] | Potency [9] | Potency [10]

CCC(Cl)[N+](=O)[O-] (stereo not given)
inactive: Potency [1] | Potency [2] | outcome [3] | Potency [4] | Potency [5] | Potency [7] | Potency [8] | Potency [10]

CC1=C(C(=O)O)N2C(=O)[C@@H](N)[C@H]2SC1
inactive: activity change, negative = cytotoxicity [1] 0.296% [at 15.8 µM] | activation (H2AX phosphorylation) [2] -1.16% [at 31.6 µM] | activation [3] -0.576% [at 15.8 µM] | activity change, negative = cytotoxicity [4] -3.1% [at 31.6 µM] | activity, negative = inhibition [5] 6% [at 19 µM] | activity change, negative = cytotoxicity [7] 0.806% [at 15.8 µM] | activity change, negative = cytotoxic [8] 1.51% [at 15.8 µM] | cytotoxicity [9] -3.35% [at 15.8 µM] | activity change, negative = cytotoxic [10] 1.44% [at 15.8 µM]

CCCCN(CCCCO)N=O
inactive: Potency [1] | Potency [2] | outcome [3] | Potency [4] | Potency [5] | Potency [7] | Potency [8] | Potency [9] | Potency [10]

CCc1cc2c(s1)-n1c(C)nnc1CN=C2c1ccccc1Cl
inactive: Potency [1] | Potency [2] | outcome [3] | Potency [4] | Potency [5] | Potency [7] | Potency [10]

ClC(Br)Br
inactive: Potency [1] | Potency [2] | outcome [3] | Potency [4] | Potency [5] | activity change, positive = activation [6] 1.41% | Potency [7] | Potency [8] | Potency [9] | Potency [10]

CCS(=O)(=O)C(C)(C)S(=O)(=O)CC
inactive: Potency [1] | Potency [2] | outcome [3] | Potency [4] | Potency [5] | activity change, positive = activation [6] 3.77% [at 42.5 µM] | Potency [7] | Potency [8] | Potency [9] | Potency [10]

ClCCCN1CCN(c2cccc(Cl)c2)CC1
inactive: Potency [1] | Potency [2] | outcome [3] | Potency [4] | Potency [5] | Potency [7] | Potency [8] | Potency [9] | Potency [10]

CC(Cl)(Cl)[N+](=O)[O-]
inactive: Potency [1] | Potency [2] | outcome [3] | Potency [4] | Potency [5] | activity change, positive = activation [6] 2.67% | Potency [7] | Potency [8] | Potency [9] | Potency [10]

CN(C)CCc1ccc(O)cc1
inactive: Potency [1] | Potency [2] | outcome [3] | Potency [4] | Potency [5] | activity change, positive = activation [6] 5.13% [at 42.5 µM] | Potency [7] | Potency [9] | Potency [10]

COc1cc2c(cc1OC)[C@@]13CCN4CC5=CCO[C@H]6CC(=O)N2[C@H]1[C@H]6[C@H]5C[C@H]43
inactive: Potency [1] | Potency [2] | outcome [3] | Potency [4] | Potency [7] | Potency [8] | Potency [9] | Potency [10]

COc1cccc(C(=O)NN(C(=O)c2cc(C)cc(C)c2)C(C)(C)C)c1C
inactive: Potency [1] | Potency [2] | outcome [3] | Potency [4] | activity change, positive = activation [6] -24.8% | Potency [8] | Potency [9] | Potency [10]

COc1cc(C[C@@H](C)N)c(OC)cc1C
inactive: Potency [1] | Potency [2] | outcome [3] | Potency [4] | Potency [5] | Potency [7] | Potency [8] | Potency [9] | Potency [10]

COC(=O)c1ccccc1S(=O)(=O)NC(=O)N(C)c1nc(C)nc(OC)n1
inactive: Potency [1] | Potency [2] | outcome [3] | Potency [4] | Potency [5] | Potency [7] | Potency [8] | Potency [9] | Potency [10]

CCN(CC)CCOC(=O)C(C)(c1ccccc1)c1ccccc1
inactive: Potency [1] | Potency [2] | outcome [3] | Potency [4] | Potency [5] | activity change, positive = activation [6] 0.519% [at 42.5 µM] | Potency [7] | Potency [8] | Potency [9] | Potency [10]

NC(=S)C(N)=S
inactive: Potency [1] | Potency [2] | outcome [3] | Potency [4] | activity change, positive = activation [6] -20.6% | Potency [7] | Potency [8] | Potency [9] | Potency [10]

[As]#[In]
inactive: Potency [1] | Potency [2] | outcome [3] | Potency [4] | Potency [5] | activity change, positive = activation [6] 0.493% | Potency [7] | Potency [10]
